CRFBP-R2 block – CRF-BP/CRF-R2 complex antagonism | HEK293 CRF-R2/CRF-BP, CRF-induced calcium fluorescence | inhibition, % at 11.8 µM | 0.59% of 350,000 active | AID 588475;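 active = inhibition of the ligand-induced calcium signal above about 50% at the single tested concentration, limit read from the data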
CRFBP-R2 agonist – CRF-BP/CRF-R2 complex agonism; HEK293 CRF-R2/CRF-BP, calcium dye fluorescence (FLIPR); percent of saturating CRF peptide response; activation, % at 13.2 µM; 0.46% of 350,000 active; AID 588473;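 active = activation of at least 50%, plus an integration ratio under a set limit after plate pattern correction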;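 note: plate controls were neutral control wells without compound for no effect and CRF at EC100 for full effect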
iPSC survival up – enhancers of human iPSC single-cell survival; AID 602274; hiPSC single-cell survival, ATPlite luminescence; 100% = ROCK inhibitor wells, 0% = DMSO; 0.044% of 360,000 active; survival enhancement, % at 20 µM; in the data active = survival enhancement above about 18%;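 note: cells exposed to compounds for 16 hours before the ATP read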
SKN-1 block – blocks SKN-1 activity in C. elegans; C. elegans VP596 Pgst-4::GFP/RFP ratio, acrylamide-induced, 24 h; inhibition, % at 21.8 µM; 0.49% of 360,000 active; AID 624304;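 active = interference check ratio from 0.5 to 1.5 plus GFP to RFP signal ratio inhibition reaching or exceeding a fixed threshold, cut at about 30% in these data, passing the limit was not always enough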
Cardio protect – modulators protecting cardiomyocytes from myocardial damage; 0.63% of 360,000 active; H9c2 cardiomyocytes, H2O2 injury protection, ATPLite, 2 h; protection from H2O2 cell death, % at 20 µM;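 active = compounds giving at least 50% protection of heart cells from peroxide-induced death in the single-dose screen, raw or plate-pattern-corrected value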;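 note: 0% = DMSO wells with peroxide and 100% = DMSO wells without peroxide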
H9c2 TAG inh – triacylglycerol accumulation inhibition. H9c2 cells, Nile Red lipid (TAG) fluorescence; cells loaded with 200 µM oleic acid. inhibition, % at 12.5 µM. 0.66% of 230,000 active. AID 651582;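 active = pattern-corrected inhibition of lipid staining of at least 50% with the nuclear-stain viability signal not falling by more than 50%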;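 note: 0% = DMSO wells and 100% = triacsin C control wells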
* hit, by the source's call; nt = no result shown. A selection: hits, their analogues and other compounds. The true share with any hit is near 2.5%.

SMILES	CRFBP-R2 block	CRFBP-R2 agonist	iPSC survival up	SKN-1 block	Cardio protect	H9c2 TAG inh
O=C(CN1C(=O)CCS(=O)(=O)c2ccccc21)NCc1ccccc1	4	-1	3	37*	1	14
Cc1cc2cc(CNC(=S)Nc3ccc(OC(F)F)cc3)ccc2n1C	7	0	0	46*	-16	9
O=C(O)C(=O)/C(=C\c1cccc2ccccc12)c1ccc2ccccc2n1	-138	96*	-2	-14	-2	-10
Cc1cc(C)c(S(=O)(=O)Nc2ccccc2)c(C)c1	14	-6	0	17	-4	-16
COc1cc(/C=C(\C#N)C(=O)NCC2CCCO2)ccc1OCC(N)=O (stereo unspecified)	25	16	-1	6	3	2
Cc1ccc(CNC(=O)CN(c2ccc(C)cc2)S(=O)(=O)c2c(C)nn(C)c2C)cc1	83*	-1	0	4	-4	nt
O=C(Nc1ccc(N2CCCCC2)cc1)c1ccc2ccccc2n1	13	0	-1	69*	-21	-23
N#Cc1cnn2ccc(-c3ccc4c(c3)CCC4)nc12	2	-5	0	8	-6	-37
Nc1ccc(/C=C/C(=O)c2ccco2)cc1	-72	81*	0	15	-6	-23
O=C(COC(=O)C12CC3CC(CC(O)(C3)C1)C2)Nc1ccc(Cl)cc1F	-11	0	0	11	-5	-4
CC1(C(=O)Nc2cnc3ccccc3c2)CCN1C(=O)CC(c1ccccc1)c1ccccc1 (stereo unspecified)	nt	nt	-2	30	3	6
O=C1Nc2ccccc2N(O)N1c1cc(-c2ccccc2Cl)no1	-6	0	0	18	-5	10
COc1ccc(NC(=O)c2cc3c([nH]c4ccccc43)c(C)n2)cc1	-8	0	-2	9	-3	nt
C=CCc1ccc(OCCOCCOc2cccc3cccnc23)c(OC)c1	-21	-1	0	5	-6	nt
O=C(OCCN1C(=O)c2cccc3c(N4CCOCC4)ccc(c23)C1=O)c1ccc(Cl)cc1Cl	-161	176*	0	-16	-5	32
Cn1c(/C(C#N)=C(\O)c2ccc(Cl)s2)nc2ccccc21	3	0	0	6	1	nt
C=CCn1c(O)c(C(CC)=Nc2ccccc2NC(=O)CC)c(=O)[nH]c1=O	76*	-1	3	-7	2	nt
C=CCN1C(=O)/C(=C/C=C2/N(CC)c3ccc(S(=O)(=O)N(C)C)cc3N2CC)SC1=S	-176	164*	-1	46	23	-31
COc1ccc(Cc2c(C3CCCCC3)nc3c(Cl)cc(C(F)(F)F)cn23)c(C)c1	nt	nt	-1	1	nt	nt
COc1ccc(N2CCN(Cc3nc(N)nc(Nc4ccc(C)c(Cl)c4)n3)CC2)cc1	-21	1	-2	36*	14	nt
Cc1noc(C(F)(F)F)c1C(=O)NNC(=O)c1cccc(C(F)(F)F)c1	114*	2	0	4	-3	0
Cc1c(C(=O)NCC(c2ccco2)N(C)C)oc2c(Cl)cccc12 (stereo unspecified)	-3	0	0	-5	8	-9
Cc1ccc(CN2CCN(C3CCOCC3)CC2CCO)cc1 (stereo unspecified)	80*	1	0	1	2	8
COc1ccc(CN2C(=O)c3ccccc3C2=O)cc1C(=O)N(C)CC(=O)Nc1ccc(F)cc1	-15	-1	0	2	0	-19
CCOc1ccc(-n2c(C)cc(/C=C3/C(=N)N4C(=NC3=O)SN=C4S(C)(=O)=O)c2C)cc1	93*	2	-2	1	-8	nt
COc1cc(-c2noc(C)c2C#Cc2ccccn2)cc(OC)c1OC	14	1	-2	9	4	70*
CN1OC[C@@H]2CN(C(=O)NC3CCCCC3)[C@H](c3ccc(N4CCCCC4)cc3)C[C@@H]21	nt	nt	0	14	6	nt
O=C1OCC2=C1C(c1ccc(F)cc1)CC(=O)N2c1ccccc1 (stereo unspecified)	nt	nt	-1	-2	1	-11
COc1ccc(C(=O)Nc2nc(-c3ccccn3)cs2)cc1S(=O)(=O)N1CCOCC1	-9	1	0	-7	54*	9
